# Results: PubChem BioAssay (EPA / NIEHS)
# Values joined by “and” are separate entries in the source; they are usually repeats but may differ in a detail not shown here. Equal entries are not always repeated. Results filed as inconclusive are left out. Active and inactive are the calls of the source. Rule for the calls, unless noted: active = hit-call score of the fitted dose curve at least 0.9, where 1 is the maximum; inactive = score below 0.9.
# Assays:
# [1] = CCTE_Shafer_MEA_acute_AB: CCTE's Alamar Blue Assay for Cytotoxicity in the Neural Acute Assay, Shafer Lab (AID 2284069; active = hit-call score of the fitted dose curve at least 0.9, where 1 is the maximum;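 note: active compounds lower the viability signal compared with DMSO wells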)
# In short: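 Cytotoxicity endpoint for acute MEA exposures of primary rat cortical neurons on day 13 or 15. Resazurin reduction is read fluorescently at 544/590 nm, with DMSO as the negative-control baseline.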
# [2] = CCTE_Shafer_MEA_acute_LDH: CCTE's Lactate Dehydrogenase Assay for Cytotoxicity in the Neural Acute Assay, Shafer Lab (AID 2284086; active = hit-call score of the fitted dose curve at least 0.9, where 1 is the maximum;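 note: active means LDH release rises above DMSO vehicle level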)
# In short: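 Released lactate dehydrogenase, read at 490 nm, indicated cytotoxicity after acute 40-min compound treatment of rat cortical neuron networks grown on 48-well MEA plates.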
# [3] = BSK_BT_PBMCCytotoxicity: PBMC Cytotoxicity Assessment in the BioMAP Diversity Plus: BT Assay (AID 2284225); conditions: primary human B cells with PBMC;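 note: PBMC viability measured by Alamar Blue dye reduction fluorescence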
# In short: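 75,000 cells/well; cpd 1 h → SEB + TSST-1 (20 ng/mL final each) → 90 h → Alamar Blue 6 h → fluor. 546/580 nm. DMSO = neg. control/baseline.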
# [4] = read-out: Secreted IgG (sIgG), gene 3500; test: BSK_BT_sIgG: BioMAP Diversity Plus: BT Assay for Secreted IgG (sIgG) Biomarker Activity (AID 2284226); conditions: primary human B cells with PBMC
# In short: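 Secreted IgG from a human primary B cell–PBMC co-culture was measured by ELISA 24 hours after dosing, with DMSO defining baseline activity.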
smiles,measurement,setting,value
CCN=C1C=CC(=C(c2ccc(N(CC)CC)cc2)c2ccc(N(CC)CC)cc2)c2ccccc21,AC50,[1],6.86 µM (active)
same,outcome,[2],inactive
Nc1cc([N+](=O)[O-])cc(Cl)c1O,outcome,[3],inactive
same,outcome,[4],inactive
O=C(F)C1(F)C(F)(F)C(F)(F)C(F)(F)C(F)(F)C1(F)F,outcome,[3],inactive
same,outcome,[4],inactive
O=C(O)C(F)(F)C(F)(F)C(F)(F)C(=O)O,outcome,[3],inactive
same,outcome,[4],inactive
O=C=NCc1cccc(CN=C=O)c1,outcome,[3],inactive
same,outcome,[4],inactive
COC(F)(C(F)F)C(F)(F)F (configuration not stated),outcome,[3],inactive
same,outcome,[4],inactive
O=S(=O)(Cl)C(F)(F)C(F)(F)C(F)(F)C(F)(F)C(F)(F)C(F)(F)C(F)(F)C(F)(F)F,AC50,[3],8.8 µM (active) and 16.2 µM (active)
same,outcome,[4],inactive
O=C(O)C(F)(F)C(F)(F)C(F)(F)C(F)(F)C(F)(F)C(F)(F)C(F)F,outcome,[3],inactive
same,outcome,[4],inactive
CC(C)CCCC(C)CCO (configuration not stated),outcome,[3],inactive
same,outcome,[4],inactive
Cc1cc(O)c(C(C)(C)C)cc1C(C)(C)C,AC50,[3],26.5 µM (active)
same,AC50,[4],12.9 µM (active)
Cc1ccc(S(=O)(=O)C(I)I)cc1,AC50,[3],4.06 µM (active)
same,AC50,[4],2.03 µM (active)
CCOC(=O)CC(=O)C(F)(F)C(F)(F)F,outcome,[3],inactive
same,outcome,[4],inactive
CCN(CC)c1ccc(C=O)cc1,outcome,[3],inactive
same,outcome,[4],inactive
CCOC(C=C(C)CCC=C(C)C)OCC,outcome,[3],inactive
same,outcome,[4],inactive
FC(F)(F)C(F)(F)C(F)(F)C(F)(F)C(F)(F)C(F)(F)CC[Si](Cl)(Cl)Cl,outcome,[3],inactive
same,outcome,[4],inactive
NCC(F)(F)C(F)(F)C(F)(F)C(F)(F)C(F)(F)C(F)(F)F,outcome,[3],inactive
same,outcome,[4],inactive
